Source: PubChem BioAssay (EPA / NIEHS)
Results filed as inconclusive are left out. The source made the active and inactive calls. The calls were made as follows: active = hit-call score of the fitted dose curve at least 0.9, where 1 is the maximum; inconclusive = response in the unintended direction; inactive = score below 0.9.

target: human Ephrin type-A Receptor 1 (EphA1), EPHA1 (gene 2041) (UniProt P21709); experiment: NVS_ENZ_hEphA1: NovaScreen (NVS) Enzymatic Assay for human Ephrin type-A Receptor 1 (EphA1) (AID 2283158);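 also: activity is signal loss versus DMSO meaning EphA1 kinase inhibition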
How it was run: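 Fluorescent substrate conversion, resolved by mobility-shift separation, measured 1 hour post-dosing using recombinant enzyme; signal loss relative to DMSO baseline. Single-concentration duplicates at 25 uM preceded singleton concentration series topping at 50 uM.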

human Ephrin type-A Receptor 1 (EphA1), EPHA1 (gene 2041), sequence (P21709 whole entry, looked up): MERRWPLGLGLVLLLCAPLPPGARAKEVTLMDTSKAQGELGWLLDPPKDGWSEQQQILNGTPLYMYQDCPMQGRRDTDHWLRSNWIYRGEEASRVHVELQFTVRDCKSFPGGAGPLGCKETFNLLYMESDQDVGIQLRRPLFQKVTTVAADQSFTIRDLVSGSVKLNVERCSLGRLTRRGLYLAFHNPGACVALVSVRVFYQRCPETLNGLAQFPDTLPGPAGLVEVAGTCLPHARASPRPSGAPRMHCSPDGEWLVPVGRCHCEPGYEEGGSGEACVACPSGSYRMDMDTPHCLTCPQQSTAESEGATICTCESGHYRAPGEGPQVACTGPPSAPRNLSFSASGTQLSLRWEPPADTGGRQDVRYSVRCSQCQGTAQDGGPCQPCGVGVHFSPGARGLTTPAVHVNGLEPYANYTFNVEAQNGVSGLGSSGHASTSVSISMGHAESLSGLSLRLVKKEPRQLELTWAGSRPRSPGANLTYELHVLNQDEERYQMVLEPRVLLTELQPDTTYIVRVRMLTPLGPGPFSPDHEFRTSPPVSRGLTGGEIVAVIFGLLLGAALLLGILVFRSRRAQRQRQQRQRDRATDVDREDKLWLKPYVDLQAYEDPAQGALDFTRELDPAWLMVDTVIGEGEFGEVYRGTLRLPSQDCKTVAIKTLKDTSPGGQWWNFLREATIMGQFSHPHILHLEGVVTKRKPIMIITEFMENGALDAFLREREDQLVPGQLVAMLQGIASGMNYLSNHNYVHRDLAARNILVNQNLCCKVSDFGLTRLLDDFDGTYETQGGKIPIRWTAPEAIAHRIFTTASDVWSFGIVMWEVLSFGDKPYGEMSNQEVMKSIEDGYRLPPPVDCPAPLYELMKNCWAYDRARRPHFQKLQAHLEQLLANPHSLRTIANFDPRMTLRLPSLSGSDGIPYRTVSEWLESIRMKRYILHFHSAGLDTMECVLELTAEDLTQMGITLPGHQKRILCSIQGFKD

outcome, inactive:
O=C(O)c1cc(N=Nc2ccc(S(=O)(=O)Nc3ccccn3)cc2)ccc1O, CNS(=O)(=O)c1cc(C(=O)N2CCC(CCN3C4CCC3CC(n3c(C)nc5ccccc53)C4)(c3cccc(F)c3)CC2)c(Cl)cc1F (centres undefined), COc1ccc(/C=C/S(=O)(=O)NC(=O)c2ccc(C)cc2Cl)cc1, Cc1ccc(N)cc1O
